From PubChem BioAssay (NCI)
About 79,000 compounds went through this panel and 15% of them were active in at least one assay; those are over-represented in the sample as a whole. Active and inactive are the calls of the source. Rule as the data show it: active = growth inhibition above about 70%; inactive = the rest.

test: NCI Yeast Anticancer Drug Screen. Data for the cln2 rad14 strain (AID 165);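 also: 0% = growth equal to vehicle treated cultures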; settings: S. cerevisiae cln2 rad14 strain, at 50.0 µM, hits give high values
Procedure, shortened: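 Yeast strain cln2 rad14, bearing defects in cell cycle control and DNA repair, serves as the test system; values reflect growth inhibition compared with vehicle.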

SMILES | growth inhibition
CC(C)Cn1cnc2c(Cl)nc3ccccc3c21 | 0.25% (inactive)
COC(=O)c1nc(N)[nH]c(=O)c1CCCCCc1c(C(=O)OC)nc(N)[nH]c1=O | 6.5% (inactive)
O=C(C(=O)N1CCc2ccccc21)c1c[nH]c2ccccc12 | 3.1% (inactive)
CC(C)(N)C(=O)O | -10.9% (inactive)
O=C(O)CCSc1ccc([N+](=O)[O-])cc1 | -44.1% (inactive)
O=c1oc2ccc3ccccc3c2c2c1CCCCC2 | -22.1% (inactive)
Cc1cc(C)c(S(=O)(=O)ONC(=O)OC(C)(C)C)c(C)c1 | 4.9% (inactive)
O=C1CC2(CCCc3sccc32)C(=O)N1 (stereo not given) | -21.1% (inactive)
CC1(c2cccc[n+]2Cc2ccccc2S(=O)(=O)[O-])OCCO1 | 0.3% (inactive)
CCCc1cc(-c2ccc(-c3cc(CCC)c(C=O)[nH]3)s2)[nH]c1C=O | -4.9% (inactive)
CCOC(OCC)C(=O)NC(C)c1ccc(O)c(OC)c1 (stereo not given) | -12.2% (inactive)
CCCCCOC(=O)CC(CC(=O)OCCCCC)C(=O)OCCCCC | -3.8% (inactive)
CCOc1ccc(CCC(=O)O)cc1 | 2.8% (inactive)
O=C(CC(=O)N1N=C(n2ccc3ccccc32)CC1c1ccccc1)Nc1ccccc1Cl (stereo not given) | 29.7% (inactive)
O=C1CSC(c2ccccc2Br)N1c1nncs1 (stereo not given) | 0.9% (inactive)
CC/C(CC(C)CC)=N\O (stereo not given) | 12.5% (inactive)
CCn1c2ccc(C=O)cc2c2cc([N+](=O)[O-])ccc21 | -0.05% (inactive)
CCOc1c(N=Nc2ccccc2C)c(C)nn1C(N)=S | -24.6% (inactive)
On1c(-c2ccccc2)c(-c2c(-c3ccccc3)n(O)c3ccccc23)c2ccccc21 | -24.2% (inactive)
O=C1NC(=O)C(c2ccc(Cl)cc2)N1 (stereo not given) | -5.3% (inactive)

SMILES | growth inhibition
N#CC1(c2ccccc2)C(c2ccccc2)CC(O)(c2ccccc2)C(C(=O)c2ccccc2)C1c1ccccc1 (stereo not given) | 14.3% (inactive)
C/C(Nc1ccc(Cl)cc1)=C1/CCOC1=O | 13.1% (inactive)
CCOC(OCC)n1ncnc1NC(=S)NCc1ccccc1 | -2.7% (inactive)
Fc1ccc(CC(F)F)cc1 | 4.6% (inactive)
CC(=O)N(C)c1ccc(N)cc1 | -2.35% (inactive)
C#CCOC(=O)C(N)CC(N)=O (stereo not given) | -11.8% (inactive)
CCN(CC)CCCn1cnc2ncccc2c1=O | 21% (inactive)
COCc1ccccc1P(c1ccccc1COC)c1ccccc1COC | 16.2% (inactive)
COC(=O)C1=C(C(=O)OC)SC(=CC#CC=C2SC(C(=O)OC)=C(C(=O)OC)S2)S1 | -59.7% (inactive)
ClC(=Nc1ccccc1)c1cc(Cl)ccn1 | -12.4% (inactive)
COc1cccc(OC)c1NC(=O)NCCCl | 50.8% (inactive)
O=S(=O)(c1ccccc1)c1cccc2c[n+]3ccccc3cc12 | 24.6% (inactive)
Cc1cc(Cl)c(O)c(-c2cc(-c3ccc([N+](=O)[O-])cc3)c3c(N)[nH]c(=O)nc3n2)c1 | 6.2% (inactive)
Cc1ccccc1N(CC1CO1)CC1CO1 (stereo not given) | -19% (inactive)
COc1ccc(CSc2nc3ccccc3nc2-c2cccs2)cc1 | -1.35% (inactive)
CCOc1ccc(NC(=O)C2=C(C)NC(C)=C(C(=O)Nc3ccc(OCC)cc3)C2c2ccc(O)c(OC)c2)cc1 | -16.4% (inactive)
CC(O)c1cc2c(s1)C(=O)c1sccc1C2=O (stereo not given) | 91.2% (active)
Cn1cnc([N+](=O)[O-])c1C(=O)NCc1ccccc1 | -20.8% (inactive)
Cn1c([N+](=O)[O-])cnc1CN1CCN(CCO)CC1 | 26.7% (inactive)
COC(=O)c1c(O)ccc(O)c1C(=O)OC | -16.6% (inactive)

test: NCI Yeast Anticancer Drug Screen. Data for the bub3 strain (AID 167); settings: S. cerevisiae bub3 mutant strain, at 50.0 µM, hits give high values
Procedure, shortened: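 Inhibition values come from growth of compound-treated mutant yeast normalised to vehicle-treated controls.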

SMILES | growth inhibition
CC(C)Cn1cnc2c(Cl)nc3ccccc3c21 | 33.5% (inactive)
COC(=O)c1nc(N)[nH]c(=O)c1CCCCCc1c(C(=O)OC)nc(N)[nH]c1=O | -0.3% (inactive)
O=C(C(=O)N1CCc2ccccc21)c1c[nH]c2ccccc12 | -2.95% (inactive)
CC(C)(N)C(=O)O | -12.1% (inactive)
O=C(O)CCSc1ccc([N+](=O)[O-])cc1 | -11.5% (inactive)
O=c1oc2ccc3ccccc3c2c2c1CCCCC2 | -8.05% (inactive)
Cc1cc(C)c(S(=O)(=O)ONC(=O)OC(C)(C)C)c(C)c1 | 11.2% (inactive)
O=C1CC2(CCCc3sccc32)C(=O)N1 (stereo not given) | -5.6% (inactive)
CC1(c2cccc[n+]2Cc2ccccc2S(=O)(=O)[O-])OCCO1 | -3.95% (inactive)
CCCc1cc(-c2ccc(-c3cc(CCC)c(C=O)[nH]3)s2)[nH]c1C=O | -20.1% (inactive)
CCOC(OCC)C(=O)NC(C)c1ccc(O)c(OC)c1 (stereo not given) | -7.4% (inactive)
CCCCCOC(=O)CC(CC(=O)OCCCCC)C(=O)OCCCCC | -28.6% (inactive)
CCOc1ccc(CCC(=O)O)cc1 | -6.1% (inactive)
O=C(CC(=O)N1N=C(n2ccc3ccccc32)CC1c1ccccc1)Nc1ccccc1Cl (stereo not given) | -2.1% (inactive)
O=C1CSC(c2ccccc2Br)N1c1nncs1 (stereo not given) | 13.6% (inactive)
CC/C(CC(C)CC)=N\O (stereo not given) | -4.55% (inactive)
CCn1c2ccc(C=O)cc2c2cc([N+](=O)[O-])ccc21 | -4.7% (inactive)
CCOc1c(N=Nc2ccccc2C)c(C)nn1C(N)=S | 21.1% (inactive)
On1c(-c2ccccc2)c(-c2c(-c3ccccc3)n(O)c3ccccc23)c2ccccc21 | -7.6% (inactive)
O=C1NC(=O)C(c2ccc(Cl)cc2)N1 (stereo not given) | -3.75% (inactive)

SMILES | growth inhibition
N#CC1(c2ccccc2)C(c2ccccc2)CC(O)(c2ccccc2)C(C(=O)c2ccccc2)C1c1ccccc1 (stereo not given) | -1.1% (inactive)
C/C(Nc1ccc(Cl)cc1)=C1/CCOC1=O | 11.7% (inactive)
CCOC(OCC)n1ncnc1NC(=S)NCc1ccccc1 | -5.85% (inactive)
Fc1ccc(CC(F)F)cc1 | -23.6% (inactive)
CC(=O)N(C)c1ccc(N)cc1 | 31.8% (inactive)
C#CCOC(=O)C(N)CC(N)=O (stereo not given) | -26.6% (inactive)
CCN(CC)CCCn1cnc2ncccc2c1=O | -9.2% (inactive)
COCc1ccccc1P(c1ccccc1COC)c1ccccc1COC | 10.5% (inactive)
COC(=O)C1=C(C(=O)OC)SC(=CC#CC=C2SC(C(=O)OC)=C(C(=O)OC)S2)S1 | -12.8% (inactive)
ClC(=Nc1ccccc1)c1cc(Cl)ccn1 | 50% (inactive)
COc1cccc(OC)c1NC(=O)NCCCl | 0.15% (inactive)
O=S(=O)(c1ccccc1)c1cccc2c[n+]3ccccc3cc12 | 22.5% (inactive)
Cc1cc(Cl)c(O)c(-c2cc(-c3ccc([N+](=O)[O-])cc3)c3c(N)[nH]c(=O)nc3n2)c1 | 19.6% (inactive)
Cc1ccccc1N(CC1CO1)CC1CO1 (stereo not given) | -0.8% (inactive)
COc1ccc(CSc2nc3ccccc3nc2-c2cccs2)cc1 | -24.9% (inactive)
CCOc1ccc(NC(=O)C2=C(C)NC(C)=C(C(=O)Nc3ccc(OCC)cc3)C2c2ccc(O)c(OC)c2)cc1 | 16% (inactive)
CC(O)c1cc2c(s1)C(=O)c1sccc1C2=O (stereo not given) | 91.9% (active)
Cn1cnc([N+](=O)[O-])c1C(=O)NCc1ccccc1 | -7.35% (inactive)
Cn1c([N+](=O)[O-])cnc1CN1CCN(CCO)CC1 | -20.3% (inactive)
COC(=O)c1c(O)ccc(O)c1C(=O)OC | -6.4% (inactive)
